Screening results deposited in PubChem BioAssay by National Center for Advancing Translational Sciences (NCATS).
Pol beta inh-1: qHTS Assay for Inhibitors of DNA Polymerase Beta; P06746; Pol beta primer extension/strand displacement, fluorescence kinetic; Potency, µM (titrated, usually from 114 µM), inactives show top-dose activity change, negative = inhibition, usual class: inhibitors; 1.3% of 340,000 active; note: potency is the fitted concentration of half-maximal effect; % is set by controls: 0 for no effect and ±100 for the full control effect
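Pol beta (10 nM) was preincubated with compound for 15 min at room temperature. The reaction was then started with 50 nM substrate and read immediately and after a further 10 min at room temperature.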
TDP1 block: qHTS Assay for Inhibitors of Tyrosyl-DNA Phosphodiesterase (TDP1) | AID 485290, 2010 | recombinant TDP1, AlphaScreen DNA substrate cleavage | Tyrosyl-DNA phosphodiesterase 1 (Homo sapiens), Q9NUW8 | Potency, µM (top dose mostly 130 µM), for inactives: at the highest dose activity change, negative = inhibition, actives largely listed as inhibitors | 0.28% of 350,000 active; note: potency is the fitted concentration of half-maximal effect; % is set by controls: 0 for no effect and ±100 for the full control effect; nearly all actives have a fitted effect of over 40% in size
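Steps: enzyme plus compound, 15 min RT; add biotin/phosphotyrosine-FITC oligonucleotide (15 nM final), react 5 min; add donor/acceptor beads (10 ug/ml final), 10 min; read AlphaScreen. Tdp1 at 1 nM final.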
POLI inh: qHTS for Inhibitors of Polymerase Iota. DNA polymerase iota (Homo sapiens), Q9UNA4. 1% of 390,000 active. Pol iota fluorescent replication assay, 10 min. Potency, µM (doses to about 115 µM), inactives show at the highest dose activity, negative = inhibition, most hits filed as inhibitors; note: potency is the fitted concentration of half-maximal effect
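Fluorescent replication assay read twice, at 0 min and 10 min after adding 50 nM (final) substrate. Enzyme (10 nM) and compounds were first incubated 15 min at room temperature; enzyme-free buffer wells were negative controls.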
Pol kappa inh: qHTS for Inhibitors of Polymerase Kappa | DNA polymerase kappa (Homo sapiens), Q9UBT6 | purified Pol kappa, fluorescent DNA synthesis assay, 10 min | Potency, µM (top dose mostly 107 µM), for inactives: at the top dose activity, negative = inhibition, actives largely listed as inhibitors | 0.53% of 400,000 active | AID 588579, 2011; note: potency is the fitted concentration of half-maximal effect; % is set by controls: 0 for no effect and ±100 for the full control effect
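Kinetic fluorescence readout at 0 and 10 min followed reaction start with substrate at 50 nM final. Beforehand, enzyme (10 nM Pol kappa) stood 15 min with compound at room temperature; buffer-only wells were negative controls.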
Pol eta inh: qHTS for Inhibitors of Polymerase Eta; 1.2% of 390,000 active; AID 588591, 2011; Potency, µM (top dose mostly 114 µM), for inactives: at the top dose activity change, negative = inhibition, most hits filed as inhibitors; DNA polymerase eta (Homo sapiens), Q9Y253; recombinant Pol eta, fluorescent DNA replication assay; note: potency is the fitted concentration of half-maximal effect; % is set by controls: 0 for no effect and ±100 for the full control effect
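Fluorescent replication assay: 50 nM final substrate added after a 15 min room-temperature compound preincubation with 10 nM enzyme. Signal taken at 0 min and again at 10 min.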
Pol beta inh-2: Inhibitors of DNA Polymerase Beta: Hit validation; 87% of 250 active; shares compounds with Pol beta inh-1; Potency, µM, most hits filed as inhibitors; AID 540280, 2011; Pol beta primer extension/strand displacement, fluorescence kinetic; calls by dose curve; note: potency is the fitted concentration of half-maximal effect
Klenow counter: Inhibitors of DNA Polymerase Beta: Hit Validation in Klenow Fragment Assay; shares compounds with Pol beta inh-1; Klenow exo- polymerase counter-screen, fluorescent DNA substrate; activity change, negative = inhibition, % at 57.1 µM; 250 tested, under 10 active
HIV RT inh: Inhibitors of DNA Polymerase Beta: Hit Validation in HIV-RT Assay | HIV-1 RT polymerase activity, counter-screen | 250 tested, under 10 active | shares compounds with Pol beta inh-1 | activity % (negative = inhibition, positive = activation), % at 57.1 µM
POLB valid: Inhibitors of DNA Polymerase Beta: Hit Validation in Radiolabeled Extension Assay | 91% of 110 active | shares compounds with Pol beta inh-1 | inhibition, % at 10 µM | AID 540325, 2011 | radiolabeled primer extension gel assay, phosphorimager;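 active = inhibition at 10 µM of 30% or more; inconclusive = no clear call, values can overlap the other calls; inactive = inhibition at 10 µM under 30%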
An asterisk follows results filed as active; ? = inconclusive; . = no result shown; [ ] = remark or other dose. Sampled rows, rich in hits. Any-hit rate of the full collection: about 2.4%. Unless noted, calls come from the whole dose curve; as a rule, active = well fitted curve in the direction sought with a large enough effect; inconclusive = small, poorly fitted or top-dose-only effect, or another doubt; inactive = no such curve, though single readings can be large; an effect the other way counts as inactive or inconclusive.

SMILES	Pol beta inh-1	TDP1 block	POLI inh	Pol kappa inh	Pol eta inh	Pol beta inh-2	Klenow counter	HIV RT inh	others
O=c1[nH]c(C(Cl)Cl)nc2sc3c(c12)CCN(Cc1ccccc1)C3	13µM*	.	?	?	40µM*	16*	-5	4
COC(=O)C#CC(=O)OC	.	9%	.	15%[60.1 µM]	.	.	.	.
COc1ccc(C(=O)Nc2ccc3c(c2)C(=O)c2ccccc2C3=O)cc1OC	2.2µM*	0%	-5%	-10%	?	22*	-15	23	POLB valid=70*
O=C(COc1ccccc1C(=O)OCC(=O)Nc1cccc2ccccc12)Nc1ccc(Br)cc1	.	.	10%	8%	.	.	.	.
O=C(O)c1ccc(CSc2nc(-c3ccccc3)cc(C(F)(F)F)n2)cc1	-3%	4%	17%	-1%	-9%	.	.	.
COc1ccc2cc3c(N)nn(C(=O)c4ccc(Cl)c([N+](=O)[O-])c4)c3nc2c1	1.6µM*	-3%	?	-10%	?	3.2*	-38	-2
Cc1nn(CCC(=O)Nc2ccc(Cl)cc2)c(C)c1S(=O)(=O)N1CCCCC1	25%	6%	-5%	-8%[60.1 µM]	-5%	.	.	.
COc1ccc(NCc2cc3ccc(OC)cc3n(CC(=O)Nc3cccc(OC)c3)c2=O)cc1	-14%	6%	20%	-10%	-4%	.	.	.
O=[N+]([O-])c1cc(CN2CCOCC2)c2cccnc2c1O	2.5µM*	-5%	?	?	8.9µM*	4.5*	11	20
CCc1ccc(Cn2c(CNS(=O)(=O)c3ccc(Cl)s3)nc3cccnc32)cc1	29%	7%	6%	-5%[60.1 µM]	-17%	.	.	.
NS(=O)(=O)c1ccc(NC(=O)c2ccc(-c3ccccc3)cc2)cc1	14µM*	0%	?	?	?	16*	-33	8
Cc1ccc2ncc(C(=O)N3CCN(c4ccccc4F)CC3)c(=O)n2c1	20%	0%	-15%	0%	-1%	.	.	.
Cc1ccc(C(=O)Oc2ccc(C(=O)COC(=O)C3CC(=O)N(Cc4ccco4)C3)cc2)cc1 (stereo not drawn)	16µM*	?	4.5µM*	45µM*	13µM*	14*	-11	13
CCOc1ccc(C(=O)/C=C/Nc2ccc(S(=O)(=O)Nc3cc(C)nc(C)n3)cc2)cc1	8.9µM*	?	40µM*	-32%	?	35*	-36	1	POLB valid=69*
CN(CC(=O)Nc1ccccc1Cl)C(=O)COC(=O)c1cccs1	.	-1%	3%	-14%	-17%	.	.	.
O=C(COC(=O)C1CC(=O)N(Cc2ccco2)C1)c1ccc(OC(=O)c2ccco2)cc1 (stereo not drawn)	7.1µM*	0%	18µM*	32µM*	3.2µM*	8.9*	-4	?
COc1ccccc1N1CCN(C(=O)c2cc3c(s2)CCC3)CC1	7.9µM*	5%	-29%	-27%	?	?	11	10	POLB valid=74*
COc1ccc(CCc2c[nH]c(=O)c3cncnc23)cc1OC	.	2%	-30%	-9%	.	.	.	.
O=C(CSc1nnnn1-c1ccc(F)cc1)c1ccc(O)c(O)c1	13µM*	8%	?	?	?	7.9*	-21	25
